Reference: ChEMBL document CHEMBL1157539, “Thousands of chemical starting points for antimalarial lead identification” (Nature, 2010)

Assays:
Assay type in all cases: functional
[1] = test system: Plasmodium falciparum; test: GSK_TCMDC: Inhibition of Plasmodium falciparum 3D7 in whole red blood cells, using parasite LDH activity as an index of growth. Test compounds present at 2uM
[2] = test system: Plasmodium falciparum; test: GSK_TCMDC: Inhibition of Plasmodium falciparum Dd2 in whole red blood cells, using parasite LDH activity as an index of growth. Test compounds present at 2uM
[3] = test system: HepG2; test: GSK_TCMDC: Percent inhibition of human HepG2 cell line. Test compounds present at 10uM.

Structure (SMILES)	Inhibition [1] [%]	Inhibition [2] [%]	Inhibition [3] [%]
O=C(NC1CCCCC1)N(Cc1cccc(-c2ccc(CNC3CCCC3)cc2)c1)C1CCN(Cc2ccccc2)CC1.O=C(O)C(F)(F)F	98	89	37
O=C(Nc1ccc(-c2ccccc2)cc1)Nc1cccc(Cn2ncc(N3CCCNCC3)c(Cl)c2=O)c1	100	52	14
Cc1cccc(Nc2c(-c3cc(Br)ccc3O)nc3ncccn23)c1	100	98	0
CC(C)c1nc(N2CCN(C(=S)NCc3ccccc3)CC2)c(C#N)c2c1COC(C)(C)C2	99	100	0
c1cn(-c2ccc(CNc3nccc(Nc4ccc(OCCN5CCOCC5)cc4)n3)cc2)cn1	100	3	2
O=C(Nc1ccc(-c2nc3ccccc3[nH]2)cc1)c1cccc([N+](=O)[O-])c1	100	56	45
CS(=O)(=O)Cc1ccc(Nc2ncc(Cl)c(Nc3cccnc3C(N)=O)n2)cc1.Cl	97	97	54
CCCCNCc1ccc(-c2nc(CN(CCCN3CCN(C)CC3)C(=O)Nc3cccc(Cl)c3)cs2)cc1.O=C(O)C(F)(F)F	99	73	35
COc1ccc2c(=O)ccn(CCN3CCC(NCc4ccc5c(n4)NC(=O)CS5)CC3)c2c1.Cl	98	99	7
CCN1CCC(N(CCCCCCc2ccc(C(F)(F)F)cc2)C(=O)Cn2c(CCc3cccc(F)c3F)cc(=O)c3ccccc32)CC1.O=C(O)C(O)C(O)C(=O)O	88	82	32
